We go through 15 compounds from PubChem BioAssay (NCATS).

The test system of assay [1] is UISO. Nature of the assay: qHTS assay to identify novel small-molecules to repurpose for Merkel cell carcinoma treatment (AID 1296009). Also: nearly all actives have a fitted effect of over 60% in size. Also: potency is read from the fitted curve at half-maximal effect. As to activity change, negative = cytotoxicity: % is scaled to controls: 0 for no effect and ±100 for the full control effect. The conditions noted are these: MCC and control cell lines, CellTiter-Glo viability, 72 h; series mostly up to 46 µM. In a few lines:
(§1)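 Cell viability measured by CellTiter-Glo following 72 hr compound treatment at 37 degree celsius, with NPC and MIPE libraries tested in 8- and 11-point concentration series.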

Assay [2] relates to WaGa. Described as above. The conditions noted are these: MCC and control cell lines, CellTiter-Glo viability, 72 h; series mostly up to 46 µM. In a few lines:
as §1

The test system of assay [3] is C33A. Nature of the assay: Primary qHTS to identify gynecologic anti-cancer compounds using libraries of approved drugs and bioactive compounds (AID 1345084). Also: % is scaled to controls: 0 for no effect and ±100 for the full control effect; nearly all actives have a fitted effect of over 55% in size. The conditions noted are these: Gynecologic cancer cell panel viability, ATPlite luminescence, 48 h; series mostly up to 57.5 µM. In a few lines:
(§2)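 Five-concentration response, 48 h; readout is ATP-driven luciferase luminescence.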
Background: qHTS replaces the single test concentration by a dilution series.

Assay [4] deals with CAOV3. The description is as above. The conditions noted are these: Gynecologic cancer cell panel viability, ATPlite luminescence, 48 h; series mostly up to 57.5 µM. In outline: as §2
(In general: Cellular ATP, detected with luciferase, serves as a proxy for viable cell number.)

The test system of assay [5] is CASKI. The assay is described as above. The conditions noted are these: Gynecologic cancer cell panel viability, ATPlite luminescence, 48 h; series mostly up to 57.5 µM. In outline: as §2
Assay [6] has as its system Es-2. Described as above. The note with it: Gynecologic cancer cell panel viability, ATPlite luminescence, 48 h; series mostly up to 57.5 µM. In a few lines:
as §2

Assay [7] deals with HeLa. The assay is described as above. The note with it: Gynecologic cancer cell panel viability, ATPlite luminescence, 48 h; series mostly up to 57.5 µM. In a few lines: as §2
For assay [8], the system named is Hek293T. Described as above. The conditions noted are these: Gynecologic cancer cell panel viability, ATPlite luminescence, 48 h, control line for the selectivity index; series mostly up to 57.5 µM. In a few lines:
as §2

The test system of assay [9] is JEG-3. Described as above. The note with it: Gynecologic cancer cell panel viability, ATPlite luminescence, 48 h; series mostly up to 57.5 µM. In a few lines: as §2
Assay [10] has as its system OV90. The description is as above. The note with it: Gynecologic cancer cell panel viability, ATPlite luminescence, 48 h; series mostly up to 57.5 µM. In a few lines:
as §2

The test system of assay [11] is PA-1. Described as above. The note with it: Gynecologic cancer cell panel viability, ATPlite luminescence, 48 h; series mostly up to 57.5 µM. In outline:
as §2

Assay [12] deals with SKOV3. The description is as above. The conditions noted are these: Gynecologic cancer cell panel viability, ATPlite luminescence, 48 h; series mostly up to 57.5 µM. In outline: as §2
Assay [13] concerns Tov-21-G. The description is as above. The conditions noted are these: Gynecologic cancer cell panel viability, ATPlite luminescence, 48 h; series mostly up to 57.5 µM. In a few lines: as §2
Assay [14] has as its system Tov112D. Described as above. The note with it: Gynecologic cancer cell panel viability, ATPlite luminescence, 48 h; series mostly up to 57.5 µM. In a few lines:
as §2

Assay [15] relates to astro. As to the kind of experiment: Drug repurposing screens with cells derived from glioblastoma tumor samples (AID 1345199). Also: % is scaled to controls: 0 for no effect and ±100 for the full control effect; nearly all actives have a fitted effect of over 40% in size. The conditions noted are these: viability, ATP luminescence, 48 h; series mostly up to 91.6 µM. In outline:
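Primary testing used CD133+ neurospheres from four GBM patients, seven concentrations, 48 h exposure and ATP-based viability; confirmation added three slower-growing patient lines.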

The target of assay [16] is Nuclear receptor subfamily 1 group I member 2 (Rattus norvegicus) (UniProt Q9R1A7). As to the kind of experiment: qHTS assay for small molecule activators of the rat pregnane X receptor (rPXR) signaling pathway (AID 651751; call rule not given here; also: 0% is about no effect). The note with it: rPXR reporter cells, luciferase (One-Glo), 24 h.
Assay [17] is described as follows: qHTS assay for small molecule activators of the human pregnane X receptor (PXR) signaling pathway (AID 720659; call rule not given here; also: 0% is about no effect).

Values without a mark were called inactive. Records with an inconclusive call do not appear. Active and inactive are the calls of the source. Unless noted, calls follow the shape of the dose curve; as a rule, active = well fitted curve in the direction sought with a large enough effect; inconclusive = small, poorly fitted or top-dose-only effect, or another doubt; inactive = no such curve, though single readings can be large; an effect the other way counts as inactive or inconclusive.

Nuclear receptor subfamily 1 group I member 2 (Rattus norvegicus), sequence (Q9R1A7 whole entry, looked up): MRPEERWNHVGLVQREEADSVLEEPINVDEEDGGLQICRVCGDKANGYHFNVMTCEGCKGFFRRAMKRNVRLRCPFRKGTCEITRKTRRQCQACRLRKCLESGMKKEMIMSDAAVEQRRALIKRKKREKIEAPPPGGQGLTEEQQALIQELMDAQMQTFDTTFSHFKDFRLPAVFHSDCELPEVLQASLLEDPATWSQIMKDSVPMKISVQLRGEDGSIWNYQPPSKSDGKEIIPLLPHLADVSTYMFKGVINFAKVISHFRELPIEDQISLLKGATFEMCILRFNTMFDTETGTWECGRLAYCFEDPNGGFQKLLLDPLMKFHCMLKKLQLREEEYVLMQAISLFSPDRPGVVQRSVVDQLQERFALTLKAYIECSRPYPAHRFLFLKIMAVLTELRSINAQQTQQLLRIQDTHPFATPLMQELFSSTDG

As for `CCOCCOC(=O)/C=C/c1ccc(OC)cc1`, the Potency result in [1], in assay [2], in assay [3], in assay [4], in [5] and in [6] was “inactive” each time. Further, the Potency result in [7], in [8], in assay [9], in [10], in [11] and in [12] was “inactive” in each case. The Potency entry in assay [13] and in assay [14] was “inactive” each time.

Consider `O=C(O)c1c(O)c(-c2ccccc2)nc2ccccc12`, for which the Potency result in [1], in assay [2], in assay [3], in assay [4], in assay [5] and in assay [6] was “inactive” throughout. The Potency result in assay [7], in assay [8], in [9], in assay [10], in assay [11] and in assay [12] was “inactive” in each case. Besides, the Potency result in assay [13] and in [14] was “inactive” throughout.

On to `COc1ccc(-n2[nH]c(=O)c3[nH]c4cc(Cl)ccc4c(=O)c3c2=O)c(C)c1`, for which the Potency result in [3], in assay [4], in assay [5], in assay [6], in assay [7] and in [8] was “inactive” each time. Further, the Potency entry in assay [9], in assay [10], in [11], in [12], in [13] and in assay [14] was “inactive” in each case.

With `Cc1ccc(N)cc1O`, the figures for the Potency in assay [1] and in assay [2] were 24.3 µM (active) and 6.11 µM (active), respectively. The Potency entry in assay [6], in [7], in [8] and in assay [15] was “inactive” each time. In addition, the max response in assay [16] is 0.897%. In addition, the call in [17] was inactive.

For the compound `Cc1noc(-c2ccc(-c3ccc(CC(=O)O)cc3)cc2)c1NC(=O)O[C@H](C)c1ccccc1`, the Potency entry in assay [3], in assay [4], in assay [5], in assay [6], in assay [7] and in assay [8] was “inactive” each time. The Potency entry in assay [9], in assay [10], in [11], in assay [12], in assay [13] and in assay [14] was “inactive” throughout.

For `CC1(C)CC2C(O)c3cocc3CC(C)(O)C2C1` (centres undefined), the Potency result in assay [3], in [4], in [5], in [6], in assay [7] and in [8] was “inactive” in each case. Further, the Potency entry in [9], in assay [10], in [11], in assay [12], in assay [13] and in assay [14] was “inactive” each time.

Take `CC12CCC(OC3OC(CO)C(O)C(OC4OC(CO)C(O)C(O)C4O)C3O)CC1=CCC1C2CCC2(C)/C(=C3/COC(=O)C3)CCC12O` (centres undefined): the Potency result in assay [3], in [4], in [5], in assay [6], in [7] and in assay [8] was “inactive” in each case. In addition, the Potency entry in [9], in assay [10], in [11], in assay [12] and in assay [13] was “inactive” each time.

As to `CC(=O)OC[C@H]1O[C@H](O[C@]2(CO)O[C@H](CO)[C@@H](OC(=O)/C=C/c3ccccc3)[C@@H]2O)[C@H](O)[C@@H](O)[C@@H]1O`, the Potency result in assay [3], in assay [4], in assay [5], in assay [6], in assay [7] and in [8] was “inactive” throughout. Further, the Potency result in [9], in [10], in [11], in assay [12], in assay [13] and in [14] was “inactive” each time.

Turning to `O=C(OC1C=C(CO)C2C(OC3OC(CO)C(O)C(O)C3O)OC=CC12)c1ccc(O)cc1` (centres undefined), the Potency result in assay [3], in assay [4], in assay [5], in [6], in assay [7] and in assay [8] was “inactive” each time. Also, the Potency result in [9], in assay [10], in assay [11], in assay [12], in assay [13] and in assay [14] was “inactive” in each case.

`C=CC(C)(CC/C=C(\C)C(=O)OC)OC1OC(COC(=O)CC(C)(O)CC(=O)O)C(OC2OC(CO)C(O)C(O)C2O)C(O)C1O` (centres undefined): the Potency entry in assay [3], in assay [4], in [5], in assay [6], in [7] and in [8] was “inactive” throughout. For the same compound, the Potency entry in assay [9], in [10], in assay [11], in assay [12], in assay [13] and in assay [14] was “inactive” throughout.

Take `COC(=O)C[C@H]1C(C)(C)[C@H](OC(=O)C(C)C)[C@@]2(O)C(=O)[C@]1(C)C1CC[C@]3(C)C(CC(=O)O[C@H]3c3ccoc3)[C@]13O[C@@H]32` (some centres undefined): the Potency entry in assay [3], in [4], in assay [5], in [6], in [7] and in [8] was “inactive” in each case. In addition, the Potency result in [9], in [10], in assay [11], in [12], in assay [13] and in assay [14] was “inactive” in each case.

Take `C=C1[C@H](OC(C)=O)[C@H]2[C@@H](OC(C)=O)[C@](C)(OC(C)=O)C[C@]2(OC(C)=O)C(=O)[C@H](C)/C=C/C(C)(C)C(=O)[C@H](OC(=O)C(C)C)[C@H]1OC(C)=O`: the Potency result in assay [3], in [4], in assay [5], in [6], in assay [7] and in [8] was “inactive” each time. For the same compound, the Potency result in [9], in [10], in assay [11], in assay [12], in assay [13] and in assay [14] was “inactive” each time.

On to `COC1CC(O[C@H]2CC[C@@]3(C)C(=CC[C@]4(O)C3[C@H](OC(C)=O)[C@@H](OC(=O)c3ccccc3)[C@]3(C)[C@@H](C(C)=O)CC[C@@]34O)C2)OC(C)C1OC1CC(OC)C(OC2CC(OC)C(OC3OC(C)C(OC4OC(CO)C(O)C(O)C4O)C(OC)C3O)C(C)O2)C(C)O1` (some centres undefined), for which the activity change, negative = cytotoxicity in assay [3] is -6.27% [at 6.55 µM]; in assay [4] it was -1.71% [at 6.55 µM]; in [5], -17.5% [at 6.55 µM]; in [6], 3.59% [at 6.55 µM]; in assay [7] it was -1.12% [at 6.55 µM]; in assay [8], -1.35% [at 6.55 µM]. For the same compound, the activity change, negative = cytotoxicity in [9] was -8.02% [at 6.55 µM]; in [10], 7.55% [at 6.55 µM]; in assay [11], -5.59% [at 6.55 µM]; in [12] it was 11% [at 6.55 µM]; in assay [13], -0.609% [at 6.55 µM]; in [14] it was 2.04% [at 6.55 µM].

As to `COc1c2c(c(CO)c3c1C(=O)OC3)OC1(C)CCC3(O)C(C)(C)OC(=O)CCC3(C)C1C2` (centres undefined), the Potency result in assay [3], in assay [4], in [5], in [6], in [7] and in assay [8] was “inactive” in each case. The Potency entry in assay [9], in assay [10], in assay [11], in [12], in [13] and in assay [14] was “inactive” in each case.

Regarding `C=CC(C)(O)C(O)CC1C(C)(O)C(O)C(O)C2C(C)(C)CCCC21C` (centres undefined), the Potency entry in assay [3], in assay [4], in [5], in assay [6], in assay [7] and in assay [8] was “inactive” in each case. The Potency result in [9], in assay [10], in [11], in assay [12], in [13] and in [14] was “inactive” throughout.
